The list is not random: actives were taken first. Their share in the collection is about 6.7%.
KB-3-1 tox – KB-3-1 parental cell cytotoxicity; KB-3-1 viability, CellTiter-Glo ATP luminescence, 72 h; Potency, µM (highest dose often 46.1 µM), usual class: cytotoxic; 1.4% of 400,000 active; AID 1347075; note: % is set by controls: 0 for no effect and ±100 for the full control effect; nearly all actives have a fitted effect of over 60% in size
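Cells are dispensed, compounds pinned in, plates held at 37 °C for 72 h, then CellTiter-Glo is added and luminescence read after 10 minutes. Cell line: parental KB-3-1 in phenol-red-free DMEM, 10% FBS.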
KB-V1 cytotox – kills drug-selected multidrug resistant KB-V1 cells. KB-V1 MDR cells viability, CellTiter-Glo, 72 h. Potency, µM (top dose mostly 46.1 µM), usual class: cytotoxic. 3.4% of 400,000 active; note: % is set by controls: 0 for no effect and ±100 for the full control effect; nearly all actives have a fitted effect of over 60% in size
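Potencies derive from concentration-effect curves fitted to normalized luminescence (CellTiter-Glo) of KB-V1 cells treated for 72 h at 37 degrees C in phenol-red-free DMEM containing 10% FBS.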
SW480 rereplic – induces DNA re-replication in SW480 colon adenocarcinoma cells; SW480 DNA re-replication, Hoechst DNA content imaging, 48 h; Potency, µM (top dose mostly 46.1 µM), for inactives: at the top dose re-replication activation, most hits filed as activators; 1.8% of 340,000 active; AID 624297; note: % of control where 0% means no effect; nearly all actives have a fitted effect of over 55% in size
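Per well, 250 cells were exposed to pinned compound for 48 hr. Nuclear DNA was visualised with Hoechst (40 min, 37 C) and total object intensity recorded by fluorescence scanning.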
MCF10A rereplic – DNA re-replication induction in MCF 10a cells; 2.9% of 350,000 active; Potency, µM (top dose mostly 46.1 µM), for inactives: at the highest dose activity, positive = re-replication, actives largely listed as activators; MCF 10A DNA re-replication, Hoechst nuclear intensity, 48 h; note: % of control where 0% means no effect; nearly all actives have a fitted effect of over 50% in size
PINK1 expr mod – modulators of PINK1 expression; PINK1 immunofluorescence, high-content cytometry, 24 h; Potency, µM (titrated, usually from 76.6 µM), for inactives: at the highest dose activation (PINK1 increase), hits mostly activators; 0.2% of 410,000 active; AID 624263; active = well fitted activation curve with a large enough effect; inconclusive = small, poorly fitted or top-dose-only effect; cell line not stated here; note: % of control where 0% means no effect; nearly all actives have a fitted effect of over 65% in size
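Readout is PINK1 immunofluorescence, quantified alongside mitochondrial, cell and nuclear markers by laser-scanning microplate cytometry. Cells from a stable line were exposed to compound titrations (5 concentrations) for 24 hours, with CCCP controls.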
* = called active by the depositor; i = inactive; ? = inconclusive; . = no result given; ! = not confirmed by another sample; [ ] = remark or other dose. Unless noted, calls come from the whole dose curve; as a rule, active = well fitted curve in the direction sought with a large enough effect; inconclusive = small, poorly fitted or top-dose-only effect, or another doubt; inactive = no such curve, though single readings can be large; an effect the other way counts as inactive or inconclusive. Potency is the fitted concentration of half-maximal effect.

SMILES | KB-3-1 tox | KB-V1 cytotox | SW480 rereplic | MCF10A rereplic | PINK1 expr mod
CC(C)(C)NC(=S)Nc1ccc(Br)cc1 | i | i | 1% | 16% | 3%
C[C@@H]1CCC(=O)N(CC[C@H](Sc2ccc(Br)cc2)c2ccccc2)CC1 | ? | ? | 16% | -33% | 0%
Cc1ccc(C)c(OCC(=O)NNC(=O)CCN2CCN(c3ccccc3)CC2)c1 | i | 21µM* | 4% | -2% | 1%
O=C(Nc1cccc(S(=O)(=O)NC2=NCCCCC2)c1)c1cc(-c2ccco2)nc2ccccc12 | i | i | ? | 16µM* | ?
C[C@H]1CN([C@@H](C)CO)C(=O)Cc2cc(NC(=O)Nc3ccccc3)ccc2O[C@H]1CN(C)Cc1ccccc1 | ? | i | -5% | ? | 0%
O=C(Oc1cccc2cccnc12)c1cccs1 | ? | 12µM* | ? | 5.2µM* | -1%
COc1ccc(-c2cnc(C)o2)cc1S(=O)(=O)Nc1ccc(NC(C)=O)cc1 | i | i | . | . | 1%
Clc1ccc(SCc2nc3ccccc3[nH]2)cc1 | i | 23µM* | 1% | ? | 9%[38.3 µM]
CCC(=O)Nc1nonc1-c1nc2ccccc2n1Cc1cccc2ccccc12 | 0.92µM* | ? | 7.3µM* | 0.37µM* | 4%
CNc1ncnc2c1ncn2[C@H]1CN(CCN2CCOCC2)C[C@@H](CO)O1 | i | i | . | . | 1%
Cc1ccc(Oc2cc(NC(=O)CCCn3nc([N+](=O)[O-])cc3C)cc([N+](=O)[O-])c2)cc1 | i | 5.2µM* | 0% | -1% | ?
Cc1ccc(C(=O)Nc2cccc(-c3nc(CNC(=O)c4ccc(F)cc4Cl)c(C)o3)c2)s1 | . | . | . | . | 0%
Cc1ccc(Cc2nnc3n(-c4ccccc4)nc(C(=O)c4ccccc4)n3c2=O)cc1 | ? | 8.2µM* | 18µM* | 16µM* | -1%
Cc1ccc(CNC(=O)Cn2cnc(S(=O)(=O)N3CCC(C)CC3)c2)o1 | i | ? | ? | 1% | 0%
Cc1ccccc1-n1cnc2cc(NCc3cccs3)ccc21 | ? | i | 18µM* | ? | 1%
O=C(Nc1nn[nH]n1)c1cc(-c2ccc(Cl)c(Cl)c2Cl)nc2ccccc12 | i | i | -1% | -2% | 3%
CCN(Cc1nc2ccccc2c(=O)[nH]1)C(=O)COc1ccccc1Cc1ccccc1 | i | i | ? | ? | 4%
NC(=S)NN=C1c2ccccc2-c2c(F)c(F)c(F)c(F)c21 | ? | ? | 15µM* | 6.5µM* | 1%
CC(C)Oc1ccccc1C1CC(=O)Nc2cc3c(cc21)OCO3 (configuration not stated) | 2.6µM* | 1.3µM* | ? | 0.52µM* | 5%[38.3 µM]
O=C(NCCc1ccc(Cl)cc1)c1ccc2nc[nH]c2c1 | i | i | -4% | 17% | -1%
CCOC(=O)C1(Cc2cccc(F)c2)CCN(Cc2nc(CC)[nH]c2C)CC1 | i | i | 5.8µM* | 13µM* | ?
CN(C)C(=O)C1(c2ccccc2)CCN(S(=O)(=O)c2ccccc2)CC1 | ? | 21µM* | -7% | 0% | -4%
O=C(OCc1cc(=O)n2c3c(sc2n1)CCCC3)c1cccc(NC(=O)c2ccccc2F)c1 | . | . | . | . | -2%
COc1cc(/C=C(\C#N)C(N)=O)ccc1OS(=O)(=O)c1ccc(C)cc1 | i | i | ? | 16% | 3%
COc1ccc(Cn2c(SCc3cc(C)ccc3C)nc3cc(OC)c(OC)cc3c2=N)cc1 | ? | 11µM* | ? | 3.7µM* | .
SMILES | KB-3-1 tox | KB-V1 cytotox | SW480 rereplic | MCF10A rereplic | PINK1 expr mod
O=C(O)c1c[nH]c2ccc([N+](=O)[O-])cc2c1=O | i | i | -2% | -15% | 0%
CSc1ccc(C(=O)N2CCc3c(cnc(C)c3CNC(=O)c3cncs3)C2)cc1 | . | . | . | . | 0%
Cc1nc2sc(C(N)=O)c(N)c2c2c1CCCC2 | i | 21µM* | ? | ? | -2%
COc1cc(C(=O)C(=O)c2cc(OC)c(O)c(OC)c2)cc(OC)c1O | i | i | -2% | -2% | 3%
CCOCCn1ccc2c(OCC(=O)Nc3cc(OC)ccc3OC)cccc2c1=O | i | 16µM* | ? | ? | 1%
COc1ccc(C(=O)N=C2CCC(C#N)=C3c4cc(OC)c(OC)cc4CCN23)cc1 | ? | 12µM* | 6% | ? | -1%
CCc1ccc(NC(=O)c2ccc(NC(=O)C3CCCO3)cc2)cc1 (configuration not stated) | i | 23µM* | -5% | 3% | 0%
COc1cccc(/C=N/n2c(C)nc3ccccc32)c1OC | i | 12µM* | 2% | 11% | 9%
COC(=O)c1ccccc1COc1cccn2c(N(C)CC3CC3)c(C)nc12 | ? | 15µM* | . | . | ?
O=[N+]([O-])CC(c1ccc(F)cc1)c1c[nH]c2ccccc12 (configuration not stated) | ? | i | ? | 13µM* | 6%
Cn1c(SCC(=O)Nc2cc(Cl)cc(Cl)c2)nnc1-c1ccc2nonc2c1 | i | ? | 18µM* | 18µM* | -2%
c1ccc(Nc2nc(-c3cccnc3)nc3ccccc23)cc1 | . | . | . | . | 0%
CN(CCOc1ccc(Cl)cc1)C(=O)c1cc(-c2ccco2)nc2ccccc12 | i | 16µM* | -28% | ? | 8%
O=S(=O)(c1ccc(NC(=S)N2CCCCC2CO)cc1)N1CCOCC1 (configuration not stated) | i | ? | . | . | -1%
O=C(c1ccc2c(=O)n(Cc3ccco3)c(=S)[nH]c2c1)N1CCN(Cc2ccc3c(c2)OCO3)CC1 | . | . | . | . | 0%
COc1ccc(Br)cc1C(=O)Nc1cccc(NC(=O)c2ccco2)c1 | i | 9.2µM* | -9% | 5% | 1%
